Reference: PubChem BioAssay (NCI)
The panel holds about 83,000 compounds, 20% with a hit somewhere; the sample as a whole holds those more often.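 Single-concentration screen, 48 h exposure, 96-well plates. Endpoint: percent growth. Below 10 = active.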 Values without a mark were called inactive. The source made the active and inactive calls.

Legend:
Experiment in all cases: NCI-60 one-dose screen, 48 h (100 = growth as untreated, 0 = no growth, -100 = all killed)
Conditions in all cases: 10 µM unless noted
SK-MEL-2 melanoma = tested on: SK-MEL-2 melanoma
EKVX NSCLC = tested on: EKVX NSCLC
SN12C renal = tested on: SN12C renal
UO-31 renal = tested on: UO-31 renal
TK-10 renal = tested on: TK-10 renal
ACHN renal = tested on: ACHN renal
CAKI-1 renal = tested on: CAKI-1 renal
A498 renal = tested on: A498 renal
CCRF-CEM leukemia = tested on: CCRF-CEM leukemia
MOLT-4 leukemia = tested on: MOLT-4 leukemia

SMILES | growth (SK-MEL-2 melanoma) | growth (EKVX NSCLC) | growth (SN12C renal) | growth (UO-31 renal) | growth (TK-10 renal) | growth (ACHN renal) | growth (CAKI-1 renal) | growth (A498 renal) | growth (CCRF-CEM leukemia) | growth (MOLT-4 leukemia)
Cc1ccc(NC(=O)N/N=C/c2c[nH]c3ccccc23)c(C)c1 | 20.5% | 34.7% | 15.9% | 26.6% | 30.5% | 22.8% | 29.1% | 55.7% | 10% | 6.25% (active)
CCCCNc1ccc2c3c(cccc13)C(=O)N(NCC(O)COc1ccc3c(C)cc(=O)oc3c1)C2=O (stereo not drawn) | 96.9% | 77.4% | 94.5% | 43.5% |  | 86.2% | 85.6% | 89.2% | 84.2% | 77.7%
Cc1ccc(C(=O)Nc2ccc(-n3ccnc3)c(C(F)(F)F)c2)cc1C#Cc1cnc2cccnn12 | -23.6% (active) | 27.5% | 14.4% | 5.87% (active) |  | 12.3% | -4.4% (active) | -6.46% (active) | 22.9% | -32.5% (active)
O=C1Nc2cc(-c3ccc(NS(=O)(=O)c4ccc(-c5ccccc5)cc4)cc3)ccc2/C1=C/c1ccc[nH]1 | 83.1% | 10.9% | 16.3% | 68.5% |  | 47.4% | 40.7% | 75.6% | 32.2% | 27.6%
C=CC(=O)N1CCN(c2ccc3nc4c(nc3c2C(F)(F)F)C(=O)c2ncccc2C4=O)CC1 | 39.8% | 30.4% | -44% (active) | 35.7% |  | 28.3% | 36% | 134% | -17.5% (active) | -37.8% (active)
Cc1cnc2ccc(Oc3ccccc3-c3ccccc3)nn12 | 108% | 100% | 100% | 90.1% |  | 105% | 94.5% | 116% | 103% | 107%
COc1ccc(Nc2ncnc3sc4c(c23)CCN(Cc2ccccc2)C4)cc1 | 87.4% | 75.8% | 85.4% | 49% |  | 77% | 52% | 91.9% | 73.5% | 62.4%
Cn1cc(-c2cc(N)n3nc(-c4c[nH]c5ccc(F)cc45)cc3n2)c2cc(Br)cnc21 | 87.3% | 65.5% | 69.3% | 47.3% |  | 39.5% | 46% | 109% | -42.9% (active) | -10.4% (active)
S=C(Nc1ccc(OCc2nc3ccc(Cl)cc3[nH]2)cc1)NC1CCCCC1 | -44.9% (active) | -7.76% (active) | -80.6% (active) | -7.63% (active) | -10.8% (active) | -16% (active) | -5.65% (active) | -1.77% (active) | 5.6% (active) | 1.31% (active)
COc1ccc(NC(=O)Cn2c(/C=C/c3cccc(Br)c3)nc3ccccc3c2=O)cc1 | 80.3% | 81.8% | 5.79% (active) | -60.6% (active) |  | -51.1% (active) | 55.7% | -51.1% (active) | 86.8% | 86.5%
COc1ccc(-c2nc3ccc(-c4nnc(SCc5ccccc5)o4)cc3[nH]2)cc1 | 11% | -0.06% (active) | -66.3% (active) | -44.2% (active) |  | -85.2% (active) | -77.1% (active) | -36.2% (active) | 13.9% | 11.5%
COc1sc(/C=N/NC(=O)c2[nH]c3ccc(Br)cc3c2-c2ccccc2)cc1Cl | -9.93% (active) | -12.3% (active) | -26.6% (active) | -5.09% (active) |  | -67.9% (active) | -46.4% (active) | 9.37% (active) | 9.12% (active) | -3.08% (active)
COc1ccc2[nH]c(=O)c(CSc3ccccc3Nc3nccc(-c4ccc(Cl)cc4)n3)cc2c1 | 57.9% | 60% | -2.68% (active) | 45.8% |  | 31% | -1.64% (active) | 85.8% | 28.4% | -2.12% (active)
O=[N+]([O-])c1cccc(-c2nnc3c(/C=C/c4ccc(F)cc4)nc4ccccc4n23)c1 | 97.7% | 96.2% | 88% | 78.3% |  | 93.8% | 88.8% | 102% | 102% | 90.7%
N#C/C(=C/c1ccc([N+](=O)[O-])cc1)c1nnc(NC(=O)c2ccc(-n3c(=O)[nH]c4ccccc4c3=O)cc2)s1 | 103% | 93.9% | 94% | 75.6% |  | 96.3% | 92% | 132% | 97.8% | 98.5%
Oc1ccc(F)c(Nc2nc(SCCN3CCOCC3)nc3c2cnn3CC(Cl)c2ccc(Br)cc2)c1 (stereo not drawn) | 33.5% | 30% | 32.3% | 16.9% |  | 16.5% | 24% | 63.1% | -3.71% (active) | 6.17% (active)
CN1CCc2c(sc3ncnc(N/N=C/c4cccc(Cl)c4Cl)c23)C1 | 104% | 67.4% | 10.3% | 42.6% |  | -39.1% (active) | 79.4% | 114% | 4.9% (active) | 6.34% (active)
O=C(c1ccc(O)cc1)C1[C@H](c2ccccc2Br)[C@@H](c2ccccc2)NC12C(=O)Nc1ccccc12 (stereo partly drawn) | -3.4% (active) | 28.3% | 30.2% | 28.9% | 49.9% | 25.9% | 23.6% | 52.1% | 21.3% | 3.1% (active)
CCCCCCCCCc1ccc(C(=O)Nc2cc(C)ccc2C(=O)OC)cc1 | 111% | 109% | 101% | 98.4% |  | 109% | 98.8% | 128% | 87.9% | 97.5%
O=C(N/N=C/c1ccsc1)c1[nH]c2ccc(Br)cc2c1-c1ccccc1 | -82.8% (active) | -26.3% (active) | -87.5% (active) | -49.4% (active) |  | -28% (active) | -21.8% (active) | -48.1% (active) | 6.69% (active) | -8.25% (active)
